Source: PubChem (National Center for Advancing Translational Sciences (NCATS))
Vaccinia mCherry: inhibitors of vaccinia virus infection (mCherry reporter signal) | Potency, µM (highest dose often 36.5 µM), for inactives: top-dose activity change, negative = inhibition, most hits filed as inhibitors | hit rate 0.63% among 310,000 | Vaccinia virus mCherry reporter infection, fluorescence; calls by dose curve; tested in A549 cells; also: nearly all actives have a fitted effect of over 35% in size
VACV Venus inh: inhibitors of vaccinia virus (Venus reporter); Vaccinia virus Venus reporter expression, fluorescence; Potency, µM (top dose mostly 36.5 µM), for the others: at the top dose activity change, negative = inhibition, hits mostly inhibitors; hit rate 0.46% among 330,000; AID 720580; calls by dose curve; tested in A549 cells; also: nearly all actives have a fitted effect of over 30% in size
AmpC no deterg: AmpC beta-lactamase inhibition without detergent; P00811; AmpC nitrocefin hydrolysis, absorbance 480 nm, 0.0001% Triton; Potency, µM (doses to about 57.1 µM), inactives show top-dose activity change, negative = inhibition, actives largely listed as inhibitors; hit rate 0.52% among 330,000; AID 485341;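 also: plate controls were no compound for no effect and no enzyme for full effect; nearly all actives have a fitted effect of over 20% in size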
Target sequence (P00811 whole entry, looked up): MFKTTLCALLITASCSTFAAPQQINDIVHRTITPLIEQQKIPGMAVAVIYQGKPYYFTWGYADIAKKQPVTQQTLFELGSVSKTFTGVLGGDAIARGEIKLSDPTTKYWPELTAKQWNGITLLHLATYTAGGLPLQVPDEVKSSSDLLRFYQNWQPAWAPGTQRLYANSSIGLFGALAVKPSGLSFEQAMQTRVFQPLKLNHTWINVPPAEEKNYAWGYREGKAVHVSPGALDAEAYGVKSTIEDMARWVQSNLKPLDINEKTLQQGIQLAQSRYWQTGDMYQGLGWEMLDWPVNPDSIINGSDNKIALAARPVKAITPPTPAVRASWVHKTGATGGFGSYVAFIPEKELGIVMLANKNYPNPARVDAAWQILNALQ
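AmpC (5.3 nM in the dispensed reagent) in 20 mM phosphate pH 7.0 with 0.01% (detergent screen) or 0.0001% Triton X-100 was preincubated with compounds for 15 min at room temperature. Nitrocefin was then added from an 800 uM solution, and hydrolysis was followed at 480 nm.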
AmpC inh detg: inhibitors of E. coli AmpC beta-lactamase with detergent; P00811; AID 485294; Potency, µM (series often up to 114 µM), without a hit: top-dose activity change, negative = inhibition, usual class: inhibitors; AmpC hydrolysis of nitrocefin, absorbance 480 nm, 0.01% Triton; hit rate 0.041% among 370,000;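 also: 0% = no-compound wells and -100% = no-enzyme wells; nearly all actives have a fitted effect of over 25% in size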
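20 mM phosphate pH 7.0 + 0.01% (detergent screen) or 0.0001% Triton X-100; 5.3 nM AmpC reagent; cpd preinc 15 min RT; nitrocefin (800 uM stock) to start; A480 q20 s × 4 min; Activity was normalised to no-enzyme and no-compound control wells.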
* = called active by the depositor; i = inactive; u = inconclusive; x = no result shown; + = active, no number; ! = not confirmed by another sample; [ ] = dose if it differs, or a comment. This is a sample that favours compounds with a hit; in the whole collection about 1.1% have one here. Unless noted, calls follow the shape of the dose curve; as a rule, active = well fitted curve in the direction sought with a large enough effect; inconclusive = small, poorly fitted or top-dose-only effect, or another doubt; inactive = no such curve, though single readings can be large; an effect the other way counts as inactive or inconclusive. Unless noted, % is scaled to controls: 0 for no effect and ±100 for the full control effect; potency is read from the fitted curve at half-maximal effect.

SMILES	Vaccinia mCherry	VACV Venus inh	AmpC no deterg	AmpC inh detg
O=C(NCCN1Cc2ccccc2OC(c2ccccc2F)C1)c1ccco1 (stereo not drawn)	-13%	-5%	x	x
Cc1cnc(-n2ncc(C(=O)NCCc3cccnc3)c2C)nc1-c1ccc(F)cc1	i	-13%	x	x
COc1ccccc1N1CCN(c2nc(CNC(=O)c3sc(C)nc3C)nc3ccccc23)CC1	-17%	-13%	x	x
COc1cc2ccc(C(C)=NNC(N)=S)cc2cc1OC	6.3µM*	u	x	x
C/C(=N/NC(=O)c1ccc(C(C)(C)C)cc1)c1ccccn1	2.8µM*	u	x	x
S=c1[nH]cnc2scc(-c3ccc(Cl)cc3)c12	-17%	-23%	8.9µM*	-1%
COC(=O)c1ccccc1C(=O)N1CCOc2ccc(CN3CCN(c4ccccn4)CC3)cc2C1	-4%	-7%	x	x
Cc1ccccc1C(=O)NC(NC(=S)Nc1ccc(S(N)(=O)=O)cc1)C(Cl)(Cl)Cl (stereo not drawn)	i	-10%	20µM*	-14%
COC(=O)c1ccccc1NC(=O)CN1CCCCC1	+	+	-18%	-5%
C[C@H](CO)N1C[C@H](C)[C@H](CN(C)Cc2ccc(-c3ccccc3)cc2)Oc2ccc(NS(=O)(=O)c3ccccc3)cc2CC1=O	u	10µM*	113%	x
O=C1/C(=C\c2cccc(O)c2O)SC(=S)N1Cc1ccccc1	-15%	34%	-41%	-15%
Cc1ccccc1NC(=S)N(Cc1ccccn1)Cc1ccccc1Cl	-14%	-7%	-17%	u
CN(C)CCC1(C2=CCCC2)CC/C(=C/c2ccc(Cl)cc2)C1=O (stereo not drawn)	u	11µM*	x	x
CSc1ccc(/C=C2\C=C(C(O)c3ccc(SC)cc3)c3ccccc32)cc1 (stereo not drawn)	-13%	u	x	x
O=S(=O)(/C=C/C=C/S(=O)(=O)c1ccccc1)c1ccccc1	u	14µM*	x	x
O=C1CC(=O)OC(c2ccc([N+](=O)[O-])cc2)O1	13µM*	13µM*	x	x
Cc1ccc(C(=O)N(Cc2cc3cccc(C)c3nc2N(C)C)CC2CCCO2)cc1 (stereo not drawn)	-3%	0%	x	x
O=C(Nc1ccc(N2CCCCC2)cc1)c1ccc([N+](=O)[O-])o1	u	-24%	-24%	-5%
Cc1ccc(NC(=O)CSc2nc(O)c(Cc3ccccc3)c(=O)n2-c2ccccc2)cc1	-4%	4%	11µM*	-7%
OC(c1cc(-c2ccc(Cl)cc2)nc2ccccc12)C1CCCCN1 (stereo not drawn)	u	14µM*	-5%	-10%
CN1/C(=C/C(=O)c2nc(S(C)(=O)=O)ncc2Cl)C(C)(C)c2ccccc21	28µM*	u	53%	-1%
CC(NC(=O)c1cccc(Nc2nc3ccccc3n3nnnc23)c1)c1ccccc1 (stereo not drawn)	u	10µM*	x	18%
Cc1cc(C)c2oc(-c3cccc(NC(=O)COc4ccc(Cl)cc4C)c3C)nc2c1	25%	6%	x	x
OC(c1ccc2c(c1)CN(Cc1cccn1-c1cccnc1)CCO2)C1CCCCC1 (stereo not drawn)	-27%	-14%	x	x
O=C(CCCSc1nnc(SCCCC(=O)c2ccc(F)cc2)s1)c1ccc(F)cc1	u	11µM*	-3%	-4%
SMILES	Vaccinia mCherry	VACV Venus inh	AmpC no deterg	AmpC inh detg
COc1ccc(/C=N/NC(=O)c2cnccn2)c(OC)c1OC	x	x	-3%	-15%
C=CCOC(=O)C1=C(C)NC(C)=C(C(=O)OCC=C)C1c1cn(-c2ccccc2)nc1-c1ccco1	x	x	16µM*	u
Cc1cnc(-n2ncc(C(=O)NCCCc3ccncc3)c2C)nc1-c1ccc(F)cc1	-42%	u	x	x
CCC1CCCCN1C(=O)CSc1nnc(-c2ccc(Cl)cc2)o1 (stereo not drawn)	-5%	8%	-20%	u
Oc1ccccc1/C=N/Nc1nccnc1Cl	x	x	-23%	-1%
O=C(Nc1ccccc1N1CCN(C(=O)c2ccccc2)CC1)c1ccc([N+](=O)[O-])o1	11µM*	u	24%	-11%
Cc1cccc(S(=O)(=O)N2CCN(c3nc(-c4cccs4)nc4ccccc34)CC2)c1	-7%	-13%	x	x
CCc1nc(N)nc(N)c1-c1ccc(Cl)cc1	8.9µM*!	u	-45%	-10%
COc1cc(-c2cccc(OC)c2OC)cc2c1OCCN(Cc1cn[nH]c1-c1ccc(Cl)cc1)C2	-9%	-26%	x	x
CC1CCN(c2ccc(NC(=O)c3ccc([N+](=O)[O-])o3)cc2)CC1	11µM*	10µM*	u	u
O=C(COC(=O)C12CC3CC(CC(C3)C1)C2)Nc1nc2c(F)c(F)c(F)cc2s1	-14%	-8%	10µM*	-1%
O=C(O)/C=C/c1ccc([N+](=O)[O-])o1	i	4%	-14%	-2%
CCN(CC)c1ccc(/C=C/c2ccncc2)cc1	6%	i	x	x
COc1ccc(-c2cc(-c3cc(C)ccc3O)[nH]n2)cc1	8.9µM*	u	-35%	7%
COc1cc2nc(N(C)C)c(CNCc3nonc3C)cc2c(OC)c1OC	-5%	7%	x	x
COc1cc(C2NC(=S)NC(C)=C2C(=O)c2ccccc2)ccc1O (stereo not drawn)	-1%	-4%	14µM*	-5%
C[C@H](CO)N1C[C@H](C)[C@@H](CN(C)CC2CCCCC2)Oc2c(NC(=O)Cc3ccccc3)cccc2C1=O	u	10µM*	217%	x
CC(Oc1cccc(Cl)c1)C(=O)Nc1nc(-c2ccccn2)cs1 (stereo not drawn)	11µM*	u	-40%	-3%
CCOCc1cc(CN2CCN(c3cccc(C(F)(F)F)c3)CC2)c(O)c2ncccc12	u	-19%[7.34 µM]	x	21%
NC(=O)CC(NC(=O)Cc1ccc(Br)cc1)c1ccc(N2CCC(Cc3ccccc3)CC2)c([N+](=O)[O-])c1 (stereo not drawn)	u	11µM*	32%	7%
COc1nc(N)c(S(=O)(=O)c2ccccc2)cc1C#N	x	x	-30%	0%
CN(C)CCCN1c2ccccc2Sc2ccc3ccccc3c21	10µM*	u	x	x
CC(C)Oc1ccc(/C=N/NC(N)=S)cc1	1.1µM*	1.6µM*	-15%	-11%
C=CCn1c(O)c(N=NC(=O)C(O)c2ccccc2)c2ccccc21 (stereo not drawn)	x	x	-25%	2%
Cc1cc(O)c2c(c1O)C(=O)[C@]13C(=C2O)C(=O)[C@@H]2[C@@H](O)[C@H]1[C@@H]1[C@H](O)[C@H]3C(=O)C3=C(O)c4c(O)cc(C)c(O)c4C(=O)[C@]312	u	u	28µM*	x
Cn1c(SCC(=O)N/N=C/c2ccc([N+](=O)[O-])s2)nnc1-c1ccccc1	28µM*	u	-49%	-9%
C=CC(=O)NC(NC(=O)C=C)c1ccccc1F	7.9µM*	u	-13%	5%
COCCC1CCCCN1Cc1nc(N2CCCCC2)c2cc(OC)c(OC)cc2n1 (stereo not drawn)	-15%	-1%	x	x
CCc1ccc(S(=O)(=O)NCc2nc(N3CCCC3)c3cccc(C)c3n2)cc1	-1%	1%	x	x
Cc1cc(C(=O)O)ccc1-c1ccc(/C=C2\SC(=O)N(CC(=O)Nc3ccc4c(c3)OCO4)C2=O)o1	x	x	-46%	-13%
